In the library only some 2% were active in any assay of this set; here they are far more common.
MsrA act: bovine methionine sulfoxide reductase A activation; purified bovine MsrA, absorbance read-out; activation, % at 10.6 µM; 360,000 compounds, 0.3% hits; in the data active means activation above about 7.5%
PKA-R2B act: activators of human PKA-R2B complex. activation, % at 11.4 µM. P22694+P31323. PKA-R2B holoenzyme dissociation, Cy5-IP20 fluorescence polarization; R2B truncated from residue 108, S112A mutant; 0% DMSO only, 100% 113 µM cGMP. 340,000 compounds, 0.079% hits;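 active means activation above a cutoff set at the mean over all compounds plus 3 SD, cut at about 18% in these data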;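 further: higher means more holoenzyme dissociation and a rise in polarization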
Target sequence (P31323 whole entry, looked up, other chains not shown, the tested form may be a part): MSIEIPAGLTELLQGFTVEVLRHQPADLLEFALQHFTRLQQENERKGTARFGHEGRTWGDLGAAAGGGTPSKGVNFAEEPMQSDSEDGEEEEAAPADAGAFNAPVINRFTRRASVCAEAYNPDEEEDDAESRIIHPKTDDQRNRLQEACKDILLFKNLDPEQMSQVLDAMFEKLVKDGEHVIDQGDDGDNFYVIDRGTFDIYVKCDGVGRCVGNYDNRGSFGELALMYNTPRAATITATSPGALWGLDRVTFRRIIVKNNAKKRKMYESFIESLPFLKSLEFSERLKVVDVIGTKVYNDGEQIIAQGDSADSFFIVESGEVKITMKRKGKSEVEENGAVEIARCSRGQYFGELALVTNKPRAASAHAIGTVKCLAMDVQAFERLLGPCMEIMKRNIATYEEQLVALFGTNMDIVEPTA
Mot1-301 SUMO: blocks SUMOylation pathway, rescuing yeast Mot1-301 growth; S. cerevisiae Mot1-301 growth rescue, ATP luminescence, 38.5C; percent above DMSO median, 100 means doubled; growth rescue, % at 18.8 µM; 320,000 compounds, 1% hits; AID 2716;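 active means every valid replicate shows activation above 250% relative to neutral control wells; inactive means the rest, any valid replicate at or below 250%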
PKA-R1A activ: activates the PKA-R1A holoenzyme complex | P00514+P68181 | PKA-R1A dissociation, Cy5-IP20 fluorescence polarization; scaled: DMSO 0%, 113 µM cGMP 100% | activation, % at 11.4 µM | 340,000 compounds, 0.083% hits | AID 504707;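 active means percent activation above the mean of all tested compounds plus 3 SD, cut at about 19% in these data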;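 further: higher means more PKAc released from R1A so a rise in polarization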
MsrA inh: inhibits bovine methionine sulfoxide reductase A; 360,000 compounds, 0.75% hits; inhibition, % at 15.5 µM; purified bovine MsrA, absorbance read-out; in the data active means inhibition above about 4.5%
Yeast Mot1 SUMO: SUMO pathway inhibitors in yeast Mot1-301 growth; growth activity, percent, % at 42 µM; S. cerevisiae Mot1-301 galactose growth, ATP luminescence, 24 h; -100 = growth of slx-deleted rescue strain; 2,300 tested, under 10 active; shares compounds with Mot1-301 SUMO;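 active means Signal drops as the depositor expects, and the fitted half-maximal dose is no more than ten times the top valid tested dose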;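 further: more negative values mean stronger growth rescue toward the control strain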
Numbers stand for hits; i = inactive; nt = not tested or not shown; + = active, no number; ! = a repeat was not active.

SMILES | MsrA act | PKA-R2B act | Mot1-301 SUMO | PKA-R1A activ | MsrA inh | Yeast Mot1 SUMO
Cc1cccc(N2C(=O)CSC2c2cccnc2)c1 (stereo unspecified) | i | i | 686 | i | i | i
Cc1ccccc1OCc1nc(-c2ccccc2)no1 | i | i | 390 | i | i | i
Cc1ccccc1-c1ccc2c(c1)[C@@H]1C[C@H](N(C)CC3CCCCC3)[C@H]([C@H](C)O)CN1CC2 | nt | nt | nt | nt | i | nt
COCCCn1c(=O)c2ccccc2n(Cc2ccccc2C)c1=O | i | i | 454.8 | i | i | i
O=C(Nc1cc(F)ccc1F)C1CCCO1 (stereo unspecified) | i | i | + | i | i | i
CCn1c(SCC(=O)Nc2nc(-c3ccccc3)cs2)nnc1-c1ccccc1 | i | i | 569.8 | i | i | i
CCOC1(OCC)C(c2ccc(Cl)cc2)C(C#N)(C#N)C1(OCC)OCC (stereo unspecified) | i | i | 495 | i | i | i
C/C(N)=C(/C#N)C(=O)CSc1nnc(SCc2ccc(Cl)cc2)s1 | i | i | nt | i | i | nt
COC(=O)c1ccc2[nH]c(C(C)(C)O)c(C)c2c1 | i | i | 684 | i | i | i
CCCC1Cc2c(sc3ncnc(N)c23)CO1 (stereo unspecified) | i | i | 420 | i | i | i
O=C(Nc1ccsc1C(=O)O)c1cccc(C(F)(F)F)c1 | i | i | 968 | i | i | i
O=C(O)/C=C\C(=O)NC1CCCCC1 | i | i | 509 | i | i | i
Cc1ccccc1NC(=O)Cn1c(=O)oc2ccccc21 | i | i | i | i | i | nt
CCC(C(=O)Nc1cccnc1)c1ccccc1 (stereo unspecified) | i | i | 422 | i | i | i
CC(C)(C)NC(=O)CN(C(=O)CCC(=O)Nc1nccs1)c1ccc2c(c1)OCCO2 | i | i | 543.4 | i | i | i
COC(=O)[C@H](Cc1ccccc1)NC(=O)NC(C)CCc1ccccc1 (stereo partly specified) | i | i | 871.1 | i | i | i
CS(=O)(=O)N1CCCC(C(=O)NCc2ccco2)C1 (stereo unspecified) | i | i | 384.5 | i | i | i
COc1cc(-n2c(C)cc(O)cc2=O)ccc1Cl | nt | nt | nt | nt | i | nt
CC1=CC(C)(C)N2C(=O)C3(NCCc4c3[nH]c3ccccc43)c3cc(C)cc1c32 (stereo unspecified) | i | i | 506.2 | i | i | i
CC1(C)C(C=C(Cl)Cl)C1C(=O)OCc1cccc(Oc2ccccc2)c1 (stereo unspecified) | i | i | 463 | i | i | i
COCc1cc(N2CCN(C(=O)OC(C)(C)C)C[C@H]2C)ccc1N1CC[C@@H](O)C1 | nt | nt | nt | nt | i | nt
O=C(C[C@H]1C=C[C@@H](NS(=O)(=O)c2ccccc2)[C@@H](CO)O1)NCc1ccc(Cl)c(Cl)c1 | nt | nt | nt | nt | i | nt
O=C(Nc1ccc(Cl)cc1)C1=Cc2ccccc2OC1 | i | i | 593.8 | i | i | i
C[C@@H]1CN([C@@H](C)CO)S(=O)(=O)c2ccc(Br)cc2O[C@@H]1CN(C)Cc1ccc2c(c1)OCO2 | nt | nt | nt | nt | i | nt
CN(C)S(=O)(=O)N1CCc2ccccc21 | i | i | i | i | i | nt
SMILES | MsrA act | PKA-R2B act | Mot1-301 SUMO | PKA-R1A activ | MsrA inh | Yeast Mot1 SUMO
CSc1cc(C)c(OCC(=O)Nc2c(C)nn(C)c2C)c(C)c1 | i | i | 384.7 | i | i | i
Cc1ccc(-c2nnc(SCC#N)n2N)cc1 | i | i | + | i | i | i
CCc1c(C(=O)N2CCN(c3ccccc3F)CC2)[nH]c(C)c1C(C)=O | i | i | + | i | i | i
Oc1ccc(-c2cnc(-c3ccc(O)cc3)nc2)cc1 | i | i | i | i | i | nt
O=C(CC(=O)c1ccccc1)c1ccccc1 | i | i | nt | i | i | nt
Nc1[nH]c(C(=O)c2ccc(Br)cc2)c(-c2ccc(Br)cc2)c1C(=O)NCc1cccc2ccccc12 | nt | nt | nt | nt | i | nt
Cc1ccc(C(=O)N2c3ccccc3OCC2C)cc1 (stereo unspecified) | i | i | i | i | i | nt
CC(N=C(NC#N)Nc1ccncc1)C(C)(C)C (stereo unspecified) | i | i | 798.1! | i | i | i
C[C@@]12C(=O)Nc3ccc(F)cc3C(=O)N1[C@H]1c3cc(Cl)ccc3OC[C@@H]1[C@@H]2c1ccccc1 | i | i | 409 | i | i | i
Nc1ccc(S(=O)(=O)NC2=NCCCCC2)cc1 | i | i | i | i | i | nt
CCOC(=O)N1CCC(Nc2c(Nc3ccc(F)cc3)c(=O)c2=O)CC1 | i | i | i | i | i | nt
CNC(=O)NNC(=O)c1csc(-c2ccc(C(F)(F)F)cc2Cl)n1 | i | nt | 381 | nt | i | i
N#Cc1cc2c(nc1SC1CCCCC1O)CCCC2 (stereo unspecified) | i | i | 485 | i | i | i
CSc1nnc(-c2cccn(Cc3ccccc3)c2=O)o1 | i | i | i | i | i | nt
C[C@@H]1Cn2cnc(C(=O)N3CCN(C(=O)OC(C)(C)C)CC3)c2C(=O)N1 | nt | nt | nt | nt | i | nt
COc1ccc(NC(=O)N2CCCC(c3nc(-c4ccc(OC)cc4)no3)C2)cc1 (stereo unspecified) | i | i | i | i | i | nt
N[C@@H](Cc1ccc(O)c(I)c1)C(=O)O | nt | nt | 640 | nt | nt | i
CCc1c(C)c2ccc(OCC(=O)OC(C)C)c(C)c2oc1=O | i | i | i | i | i | i
O=S(=O)(NCC1CCCO1)c1cc(Cl)ccc1Br (stereo unspecified) | i | i | 467 | i | i | i
CC1CN(Cc2ccccc2)c2nc3c(c(=O)[nH]c(=O)n3C)n2C1 (stereo unspecified) | i | i | 475.2 | i | i | i
C[C@@H]1CN([C@@H](C)CO)C(=O)CCCn2cc(nn2)CO[C@H]1CN(C)C(=O)c1ccc(N2CCN(C)CC2)cc1 | nt | nt | nt | nt | i | nt
CCOC(=O)CC(NC(C)=O)c1ccc([N+](=O)[O-])cc1 (stereo unspecified) | i | i | i | i | i | nt
CSc1nc2c(cc1C#N)CCC2 | i | i | i | i | i | nt
CC(C)(C)OC(=O)N1CCC[C@@H]1C(=O)NCc1ccccc1 | nt | nt | nt | nt | i | nt
COc1ccc(/C=N/NC(=O)CCC(=O)Nc2ccccc2)cc1OC | i | i | 795 | i | i | i
O=C(NCc1ccccc1)[C@H]1CCCN1C(=O)[C@H]1CCCN1C(=O)c1ccc(F)cc1 | nt | nt | nt | nt | i | nt
C[C@@]12C(=O)Nc3cc(Cl)ccc3C(=O)N1[C@H]1c3ccccc3OC[C@@H]1[C@@H]2c1ccccc1 | i | i | 454 | i | nt | i
